Screens: PubChem BioAssay, National Center for Advancing Translational Sciences (NCATS)
A selection: hits, their analogues and other compounds. The true share with any hit is near 21%.
Pf growth 48h – P. falciparum growth inhibition at 48 hours (one generation). P. falciparum luciferase growth in erythrocytes, 48 h. Potency, µM (doses to about 28.7 µM), inactives show top-dose activity change, negative = inhibition, hits mostly inhibitors. 310,000 compounds, 5.9% hits. AID 504832; active means well fitted inhibition curve with a large enough effect; inconclusive means small, poorly fitted or top-dose-only effect, or another doubt; inactive means no such curve, though single readings can be large or run the other way; further: potency means the concentration at half of the fitted maximal effect; on the % scale 0 is the no-effect control and ±100 the full control effect
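Luciferase-expressing P. falciparum in infected erythrocytes (2% hematocrit, 0.1% parasitemia final) in RPMI 1640/0.5% Albumax were exposed to compound for 48 hours at 37 C, 5% CO2; growth read as luminescence.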
Shiga inhibitor – inhibitors of Shiga toxin in Vero cells. Vero cells, Shiga toxin protein synthesis inhibition reporter. inhibition, % at 38.7 µM. 290,000 compounds, 9.2% hits. AID 2315; in the data active means inhibition mostly above about 28%, no sharp cut-off; inactive means mostly below about 43%; further: 0% is about no effect
SARS PLP yeast – blocks SARS-CoV papain-like protease in a yeast assay. AID 485353. Potency, µM (highest dose often 32.9 µM), for inactives: at the top dose activity, positive = growth rescue, usual class: activators. 330,000 compounds, 0.19% hits. S. cerevisiae expressing SARS-CoV PLpro, growth rescue; further: potency means the concentration at half of the fitted maximal effect; 0% is about no effect; nearly all actives have a fitted effect of over 55% in size
Cycloheximide cs – counter-screen for Shiga toxin inhibitors: cycloheximide protein synthesis inhibition; cell reporter, cycloheximide protein synthesis inhibition counterscreen; max response, %; 300,000 compounds, 12% hits; in the data active means max response mostly above about 13%, no sharp cut-off; inactive means mostly below about 14%; further: read at 38.3 µM for the half of the compounds with a filed dose; 0% is about no effect
NS1 inh – blocks influenza NS1 protein function | Potency, µM (series often up to 46.1 µM), without a hit: at the top dose activity, positive = more growth | 270,000 compounds, 0.4% hits | AID 2326; further: potency means the concentration at half of the fitted maximal effect; actives are rising curves; nearly all actives have a fitted effect of over 50% in size
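Compounds were scored for reversing the slow growth caused by influenza A NS1 in S. cerevisiae, measured by optical density at 600 nm. Assay medium contained 2% galactose at pH 6.0; NS1-free yeast of the same strain were the positive control.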
Pf growth 96h – P. falciparum growth inhibition at 96 hours | P. falciparum luciferase reporter growth, 96 h | Potency, µM (highest dose often 28.7 µM), for the others: at the top dose activity change, negative = inhibition, usual class: inhibitors | 320,000 compounds, 6.9% hits; active means well fitted inhibition curve with a large enough effect; inconclusive means small, poorly fitted or top-dose-only effect, or another doubt; inactive means no such curve, though single readings can be large or run the other way; further: potency means the concentration at half of the fitted maximal effect; on the % scale 0 is the no-effect control and ±100 the full control effect
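96 h incubation, 37 C, 5% CO2, of luciferase-reporter P. falciparum-infected RBCs (2% hematocrit, 0.05% parasitemia final) with test compounds; endpoint luminescence.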
The depositor's hits bear a star; ? = inconclusive; / = no result shown; + = active, no number; [ ] = dose if it differs, or a comment. Unless noted, the call rests on the fitted dose curve.

SMILES | Pf growth 48h | Shiga inhibitor | SARS PLP yeast | Cycloheximide cs | NS1 inh | Pf growth 96h
CCOC(=O)c1cccc(NC(=S)N2CCN(c3ncc4c(=O)c(C(=O)O)cn(CC)c4n3)CC2)c1 | -3% | 2 | 1% | -2 | / | 8%
COc1ccc2c(c1)-c1nc(NC(=O)c3cccs3)sc1CC2 | ? | 75* | -38% | 24* | ? | 15%
COc1ccc(C(C[N+](=O)[O-])c2c(-c3ccccc3)cc3ccccn23)c(OC)c1 (stereo not given) | 10µM* | 71* | -23% | 55 | 6% | /
Cc1ccc(-n2c(=O)[nH]c3ncccc3c2=O)cc1 | 10% | -4 | 1% | 1 | 1% | -2%
Cc1cc(C)nc(SC2CCCCC2NS(=O)(=O)c2ccccc2)n1 (stereo not given) | -22% | -11 | 5% | -2 | -7% | ?
COc1ncnc2sc(-c3ccccc3)cc12 | 179% | 82 | 16% | 66* | -67% | 17%
CC(=O)Nc1cccc(OCCCNC(=O)c2ccc(C(C)(C)C)cc2)c1 | -19% | 45* | 0% | 25* | 2% | ?
COc1ccc(NC(=O)Nc2ncccc2C)cc1 | 265% | 63* | 2% | 20* | -8% | 18%
O=C(c1ccc2nc(N3CCCCC3)sc2c1)N1CCN(Cc2ccc3c(c2)OCO3)CC1 | 4.1µM* | + | 3% | 30* | -65% | 22%
CCOC(=O)C(C)Sc1ccc2nnc(CCNS(=O)(=O)c3ccccc3)n2n1 (stereo not given) | ? | 41 | 1% | 8 | / | ?
CN1CCN(C(c2ccccc2)c2ccccc2)CC1 | ? | / | / | / | / | 6%
Cc1ccc2c(CC(=O)Nc3sccc3C(N)=O)coc2c1 | 142% | 81* | -17% | 41* | -50% | 11%
CN(CC(=O)Nc1ccccc1Sc1ccccc1)C1CCCCC1 | ? | 0 | -5% | 6 | / | -98%
NS(=O)(=O)c1cc(-c2nn[nH]n2)c(NCc2cccs2)cc1Cl | -10% | / | / | / | / | 12µM*
CC(C)=CC(=O)NCCc1ccccc1 | 211% | 93* | / | 45* | -17% | /
COC(=O)C1CCCCN1C(=O)CCc1nnc(CCc2c[nH]c3ccccc23)o1 (stereo not given) | ? | 40 | 1% | -2 | 2% | ?
O=C(NCCCN1CCCC1=O)C1CCN(S(=O)(=O)c2cccc(Cl)c2Cl)CC1 | ? | / | 0% | / | / | ?
CCOc1cc(/C=N/N=C(/N)c2nonc2N)cc(Br)c1OCc1ccc(Cl)cc1 | ? | 2 | 2% | 15 | -1% | /
Cc1ccc(-c2nc3c(c(SCC(=O)N4CCOCC4)n2)Cc2c(CO)cnc(C)c2O3)cc1 | 7.4µM* | -1 | 0% | 7 | 16% | -14%
CN(C)c1ccc(/C=C/C(=O)c2cc(Cl)ccc2O)cc1 | -7% | 33 | -2% | 12 | -1% | 18%
COc1ccc(NS(=O)(=O)c2cc(NC(=O)c3cc(=O)c4ccccc4o3)ccc2OC)cc1 | 8.3µM* | 20 | -1% | 10 | / | ?
O=C(NNC(=S)Nc1ccccc1C(F)(F)F)c1ccc(Br)o1 | 44% | 101* | -2% | 30* | 1% | 82%
CC(C)C(=O)Nc1ccccc1C(=O)OCC(=O)c1ccc2c(c1)OCCO2 | 82% | 64* | 22% | 38* | -12% | -10%
Cc1noc(C)c1C(=O)Nc1nc2ccccc2s1 | 128% | / | 6% | / | / | 131%
CCOC(=O)c1ccc(OC(=O)CCCCCN=C(N)N)cc1 | ? | / | / | / | / | 4.5µM*
Nc1nonc1-n1nnc(C(=O)N/N=C/c2ccccc2Cl)c1-c1ccccc1 | 8% | -6 | -1% | -5 | 4% | 64%
CC(C)CCn1c(=S)[nH]c2ncccc2c1=O | 6% | 0 | 11% | 2 | -4% | ?
Cc1ccc(-c2cc(C(=O)Nc3cnn(C(C)C)c3)no2)cc1 | 33% | -2 | 2% | 22* | -11% | 40%
CCn1c(CNC(=O)c2ccco2)nnc1SCC(=O)Nc1cc(F)ccc1C | 12% | -8 | 2% | -5 | 5% | 29%
